Assay outcomes from PubChem.
Rows were chosen to be rich in hits. Some 2.4% of all compounds tested hit in one or more screens of this group.
D2 ag-1 – agonists of human D2 dopamine receptor (beta-arrestin) | P14416 | DiscoveRx PathHunter D2 beta-arrestin, luminescence, 90 min; 100% = 57 uM dopamine signal | activation, % (no concentration beside the values) | hit rate 0.084% among 360,000 | AID 624465; in the data active = activation above about 40%; inconclusive = between about 15% and that limit
Target sequence (P14416 whole entry, looked up): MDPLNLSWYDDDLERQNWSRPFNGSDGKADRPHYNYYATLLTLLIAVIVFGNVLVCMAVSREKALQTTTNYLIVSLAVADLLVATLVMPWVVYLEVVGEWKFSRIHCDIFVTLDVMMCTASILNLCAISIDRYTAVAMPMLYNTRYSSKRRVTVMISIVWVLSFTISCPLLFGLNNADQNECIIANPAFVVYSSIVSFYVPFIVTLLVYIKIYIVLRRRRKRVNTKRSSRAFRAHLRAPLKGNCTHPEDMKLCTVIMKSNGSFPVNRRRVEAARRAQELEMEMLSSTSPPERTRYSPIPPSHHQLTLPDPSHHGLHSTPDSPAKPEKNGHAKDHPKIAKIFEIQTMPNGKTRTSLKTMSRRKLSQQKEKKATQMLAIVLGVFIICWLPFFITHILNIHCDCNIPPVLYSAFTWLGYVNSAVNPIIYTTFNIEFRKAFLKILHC
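Agonist mode: compounds alone added to overnight-plated D2 PathHunter cells for 90 min at 37 C, with 57 uM final dopamine (EC100) defining full response. Beta-arrestin recruitment detected by chemiluminescent reagent, read after 1 h at ambient temperature.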
D2 antag – D2 dopamine receptor (human) antagonism. P14416. HEK293 TREx D2 cells, calcium flux, dopamine EC80. inhibition, % at 10 µM. hit rate 2% among 340,000; in the data active = inhibition above about 30%; inactive = below that, where a call was filed
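Calcium flux kinetic readout in an inducible HEK293 TREx D2 line plated overnight at 30 C. After 180 s compound exposure, an EC80 dopamine challenge follows with another 180 s kinetic read to detect antagonism.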
D2 ag-2 – agonists of human D2 dopamine receptor | hit rate 0.53% among 340,000 | activation, % at 2 µM | AID 485358 | P14416 | HEK293 T-REx D2 cells, calcium flux agonist mode;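 active = activation over 3 SD above normal in the single-dose calcium agonist read, cut at about 30% in these data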
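Tetracycline-induced HEK293 Trex cells with D2 receptor force-coupled to calcium signaling, plated overnight at 30 C and loaded with no-wash calcium dye. Calcium flux read kinetically for 180 s after compound addition; responses flag agonists.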
D2 PAM-1 – positively modulates the human D2 dopamine receptor allosterically. AID 485347. HEK293 T-REx D2, calcium flux, EC20 dopamine potentiation. hit rate 0.34% among 340,000. potentiation, % at 10 µM;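 active = potentiation over 3 SD above the plate norm, cut at about 30% in these data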
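Primary screen. Calcium kinetics in induced HEK293 T-REx D2 cells: compound pre-addition 180 s, EC20 dopamine, 180 s more.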
D2 PAM-2 – positive allosteric modulators of human D2 dopamine receptor; AID 624464; potentiation, % (no concentration beside the values); DiscoveRx D2 beta-arrestin cells, luminescence, 90 min; 100% = 57 uM dopamine signal; P14416; hit rate 0.23% among 360,000; in the data active = potentiation above about 50%; inconclusive = mostly about 30% to 49%
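PathHunter D2 cells, attached overnight at 37 deg C, received compound in DMSO plus dopamine at EC20 (50 nM final) for 90 min at 37 deg C. Beta-arrestin recruitment was read as luminescence after 1 h with detection reagent at ambient temperature.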
Of the large screens only hits and unclear results are named; the others gave an inactive call.

COc1cc(C2=Nc3ccc(Br)cc3C(c3ccccc3)N2CC(=O)NN)cc(OC)c1OC (stereo not given)	D2 antag 86
COc1ccc2nc3cc(Cl)ccc3c(Nc3cc(C(C)C)c(O)cc3C)c2c1	D2 antag 31.3
CC(C)(C)c1nn(-c2ccccc2)c2nc(Cl)c(C=O)cc12	D2 antag 32
CCOC(=O)c1cccc(NC(=O)CCn2nc(C)c3c(C)n(-c4ccccc4)nc3c2=O)c1	none (no result: D2 ag-1, D2 antag, D2 PAM-2)
CC1CCN(CCc2nc3cc(NS(=O)(=O)c4ccccc4)ccc3n2C)CC1	D2 antag 30
O=C(CSc1nncs1)NC1CCCCCCC1	D2 antag 31
CC1CCCCN1C(=O)C12CCC(C)(C(=O)C1)C2(C)C (stereo not given)	none (no result: D2 antag, D2 ag-2, D2 PAM-1)
COc1ccc(OC)c(-c2nc(C(=O)NC3CCN(Cc4ccccc4)CC3)cc3c2[nH]c2ccccc23)c1	D2 antag 81
COc1ccccc1C(=O)NCCC(=O)NC(C)c1ccc(-n2ccnc2)cc1 (stereo not given)	D2 antag 33
Cc1cc(NC(=O)CSc2nnc(CNC(=O)c3ccc(F)cc3)o2)no1	none
CCCc1[nH]nc2c1C1(CCN(C(=O)OCc3ccccc3)CC1)C(C#N)=C(N)O2	none
Cc1cccc(NC(=O)NC2COc3ccccc3C2)c1C (stereo not given)	none (no result: D2 ag-1, D2 antag, D2 ag-2, D2 PAM-2)
COc1cc(C(C)=O)ccc1OCC(O)CN1CCN(c2ccccn2)CC1 (stereo not given)	D2 ag-1 60, D2 antag 93, D2 ag-2 78
Cc1cc(C(=O)CSc2nc3ccccc3c(=O)[nH]2)c(C)n1C	D2 PAM-1 39
CC(=O)c1cccc(NC(=O)C2=CC(c3ccc4c(c3)OCO4)=NS(=O)(=O)N2C)c1	D2 antag 48.4
Cc1oc(-c2cccs2)nc1CN1CCN(C(C)C)C(CCO)C1 (stereo not given)	none
CC(C)N(Cc1ccccc1)C(=O)Cn1ncc2c([nH]c3ccccc32)c1=O	none (no result: D2 ag-1, D2 antag, D2 PAM-2)
C[C@H]1O[C@@H](O[C@H]2CC[C@@]3(C)C(CC[C@]4(C)C3C=C[C@]35OC[C@@]6(CCC(C)(C)C[C@H]63)[C@@H](O)C[C@]54C)[C@]2(C)CO)[C@H](O)[C@@H](O[C@@H]2O[C@H](CO)[C@@H](O)[C@H](O)[C@H]2O)[C@H]1O (stereo not given in full)	none (no result: D2 antag, D2 ag-2, D2 PAM-1)
CCc1ccc(S(=O)(=O)Nc2ccc(N3CCN(C)CC3)cc2)cc1	D2 antag 75
CCCCn1c2ccc(F)cc2c2nnc(SCCN3CCOCC3)nc21	none
COc1ccc(Cl)cc1C(=O)NCCCN1CCOCC1	none
COC(=O)c1ccc(NC(=O)c2c(NCc3cccc(F)c3)sc3c2CCCC3)cc1	none (no result: D2 ag-1, D2 antag, D2 PAM-2)
COc1cc(C2N(c3ccccc3)CCN2c2ccccc2)ccc1OC(C)=O	none
C=CCn1c(-c2ccc(OC)c(OC)c2)n[nH]c1=S	none
COc1ccc(S(=O)(=O)NCCS(=O)(=O)N2CCN(c3ccccc3)CC2)cc1OC	none (no result: D2 ag-1, D2 antag, D2 PAM-2)
O=C1C(Cl)=C(NCCc2ccccc2)C(=O)c2ccccc21	none (no result: D2 antag, D2 ag-2, D2 PAM-1)
CC1CCN(CCCCOc2ccccc2F)CC1	D2 antag 82
CC(C)[C@H](NC(=O)N1CCn2c1nc1ccccc12)C(=O)N[C@H](C(=O)O)c1ccccc1	D2 antag 58.0
CC(C)c1ccc(NC(=O)C2C3C=CC4(O3)C2C(=O)N(CCCN2CCOCC2)C4C(=O)NC2CCCCC2)cc1 (stereo not given)	none
COc1ccc(NC(=O)C(=O)NCC(c2cccnc2)N2CCc3ccccc3C2)cc1 (stereo not given)	none (no result: D2 ag-1, D2 antag, D2 PAM-2)
C=CCc1ccccc1OCCNCc1ccccc1	D2 antag 69
COc1ccc(CNC(=O)c2cc(C3CC3)nc3c2cnn3C(C)C)cc1OC	none
COc1ccc(Cl)cc1NC(=O)NCCN1CCCCC1	D2 antag 58
CN1CCN(c2ccccc2NC(=O)COc2ccc(Cl)cc2)CC1	D2 antag 30
COc1ccccc1N1CCN(CC(O)COc2cccc3ccccc23)CC1 (stereo not given)	D2 antag 86
COc1cccc(-c2nc(CS(=O)(=O)CC(=O)NC3CC3)c(C)o2)c1	none
CCNC(=O)C1(C)CCCN1C(=O)c1cc(C)on1 (stereo not given)	none (no result: D2 antag, D2 ag-2, D2 PAM-1)
CN(Cc1ccc2c(c1)OCCO2)C(=O)CN1C(=O)NC2(CCCCC2)C1=O	none
CCNC(=S)N(CCc1c(C)[nH]c2ccc(OC)cc12)Cc1cccnc1	D2 PAM-1 33.0
Cc1cc(=O)oc2c3c(cc(OCC(=O)NCc4ccco4)c12)OC(C)(C)CC3	none
